# Results taken from PubChem BioAssay AID504444 (National Center for Advancing Translational Sciences (NCATS), 2011).
# Out of some 360,000 compounds screened, about 7,500 (2.1%) were called active. Inconclusive results (about 20%) are left out. The list comes from a sample in which actives are over-represented; it also holds similar structures and randomly drawn compounds. Where a call stands in place of a potency, no number is given. Unmarked numbers belong to inactive results. Calls come from the whole dose curve; as a rule, active = well fitted inhibition curve with a large enough effect; inconclusive = small, poorly fitted or top-dose-only effect, or effect the other way; inactive = flat fitted curve, though single readings scatter.
# Test: Nrf2 qHTS screen for inhibitors; note: nearly all actives have a fitted effect of over 60% in size
# Conditions: A549 ARE-Fluc reporter, luciferase luminescence, 18-24 h; series mostly up to 46 µM
# In short: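 Concentration-response testing used A549 ARE_Fluc cells at 5000 cells/well. Following an 18-24 h compound incubation, viability was read by fluorescence (Ex 405/Em 525) and luciferase output by luminescence.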
# Potency is the fitted concentration of half-maximal effect.
Structure (SMILES),Potency,"activity change, negative = inhibition"
Fc1ccc2[nH]c3c(N4CCN(Cc5ccc6c(c5)OCO6)CC4)ncnc3c2c1,10.3 µM (active),
CCN(c1ccccc1)S(=O)(=O)c1cccc(C(=O)NCc2ccccc2CN2CCOCC2)c1,inactive,
COc1ccc(C(=O)NC(=S)NNC(=O)CCc2ccccc2)cc1,7.31 µM (active),
COc1ccc(NS(=O)(=O)c2ccc(O)c(C(=O)OCC(=O)NC3CCCCC3)c2)cc1,inactive,
CCOC(=O)c1c(C)n(S(=O)(=O)c2ccc(C)cc2C)c2ccc(NS(=O)(=O)c3ccc(C)cc3C)cc12,inactive,
C=CC(COCc1ccccc1)N(CC(=O)OC)S(=O)(=O)c1cc(Br)ccc1OC (stereo unspecified),inactive,
O=C(CCCCCCCC(=O)N1CCCCC1)N1CCCCC1,inactive,
COc1ccc(NS(=O)(=O)c2ccc(NC(=O)c3ccc(N(C)S(C)(=O)=O)cc3)cc2)cc1,16.4 µM (active),
CNC(=O)c1ccsc1NC(=O)c1ccc(S(=O)(=O)N2CCc3ccccc32)cc1,16.4 µM (active),
O=C(c1cc2cc(F)ccc2[nH]1)N1CCN(c2ccc(F)cc2)CC1,inactive,
CN(C(=O)c1cccc(NC(=O)Cc2cccc(NC(=O)C3CCCN(C(=O)C4CC4)C3)c2)c1)C1CCC1 (stereo unspecified),inactive,
O=C(N[C@H]1C/C=C\C(c2cccc(F)c2)N(Cc2ccccc2)C(=O)C1)OCC1c2ccccc2-c2ccccc21 (stereo partly specified),inactive,
CCN(CC)S(=O)(=O)c1ccc(N2CCCC2)c(NC(=O)c2ccc([N+](=O)[O-])o2)c1,inactive,
CCc1ccc(Oc2coc3cc(O)ccc3c2=O)cc1,7.31 µM (active),
COc1ccccc1S(=O)(=O)NCc1ccc(C(=O)N(C)Cc2ccc(F)cc2)cc1,23.1 µM (active),
CCCOc1ccc(Cc2c(Cl)nc(SC)nc2NC)cc1,2.06 µM (active),
CCCCn1nc(C(=O)Nc2cccc(C(=O)NC3CC3)c2)c2ccccc2c1=O,inactive,
Cc1ccc(S(=O)(=O)NC(N)=NCCC[C@@H](NC(=O)CNC(=O)c2ccccc2)C(=O)Nc2cc(C(F)(F)F)ccc2Cl)cc1,inactive,
COc1cc(C(=O)NCC(c2ccco2)N2CCCC2)ccc1OCc1ccccc1 (stereo unspecified),inactive,
COc1ccc(C2=NC3(CCCCC3)N(CC(=O)Nc3ccc(C(C)C)cc3)C2=O)cc1,inactive,
Cc1ccccc1NC(=O)NNC(=O)OC(C)(C)C,inactive,

Structure (SMILES),Potency,"activity change, negative = inhibition"
CCc1ccnc(NC(=O)Nc2ccc(OCc3ccccc3)cc2)c1,inactive,
CCN(CC)S(=O)(=O)c1cc(C(=O)Nc2cc(S(=O)(=O)N3CCOCC3)ccc2N2CCCC2)ccc1F,inactive,
CCC(=O)N1CCc2cc(Br)cc(S(=O)(=O)CCC(=O)N3CCN(c4ccc(F)cc4)CC3)c21,,3.12% [at 9.27 µM]
Cc1ccc(Nc2c(-c3ccc(N(C)C)cc3)nc3nc[nH]n23)cc1,inactive,
CCOc1ccc(/C=C(/C#N)c2nnc(N3CCOCC3)n2-c2ccccc2)cc1OC,inactive,
CC(=O)Nc1ccc(NC(=O)COc2ncnc3ccccc23)cc1,inactive,
CN(C(=O)c1cccc(NC(=O)Cc2ccc(NC(=O)C3CCCN(C(=O)C4CC4)C3)cc2)c1)C1CC1 (stereo unspecified),inactive,
O=C(c1c(F)cccc1F)N1CCN(S(=O)(=O)c2ccc3c(c2)OCCO3)CC1,inactive,
O=C(OCC#CCSc1nnc(-c2ccco2)o1)c1ccc(F)cc1,inactive,
CCOc1cc(/C=C(/C#N)c2ccc(Cl)cc2)cc(Cl)c1OCC(=O)O,8.2 µM (active),
CCC(=O)Nc1ccc2nc(SCC(=O)N3CCc4ccccc43)sc2c1,inactive,
Cc1ccc(OCc2nc(C#N)c(N3CCCC3)o2)cc1,inactive,
Cc1ccc(C)c(N2CCN(C(=O)Cn3ncc4c(=O)oc5ccc(C)cc5c43)CC2)c1,inactive,
COc1ccccc1C(=O)Nc1c(C(=O)Nc2ccc(C)cc2)oc2ccccc12,inactive,
Cc1ccc(C)n1-c1nnc(N2CCC(C(=O)NCc3ccccc3Cl)CC2)s1,inactive,
Cc1ccccc1NC(=O)Cn1c(=O)n(CC2CCC(C(=O)NCCc3ccccc3)CC2)c(=O)c2ccccc21 (stereo unspecified),inactive,
COc1ccc(S(=O)(=O)Nc2ccc3cn[nH]c3c2)cc1[N+](=O)[O-],inactive,
COc1ccc(Cn2c(=O)sc3ccccc32)cc1OC,25.9 µM (active),
N/C(=N\OC(=O)Nc1ccc(Cl)c(Cl)c1)c1ncc(C(F)(F)F)cc1Cl,inactive,
COc1ccc(-c2cc(C(F)(F)F)n3nc(-c4ccccc4)cc3n2)cc1OC,inactive,
CN(C)c1ccc(NC(=O)CSc2nc(-c3ccco3)cc(C(F)(F)F)n2)cc1,inactive,

Structure (SMILES),Potency,"activity change, negative = inhibition"
O=c1[nH]c(N2CCN(Cc3ccc4c(c3)OCO4)CC2)nc2c1CCCC2,inactive,
CC1CN(C(=O)N2CCC(C(=O)NCc3cccs3)CC2)c2ccccc2O1 (stereo unspecified),inactive,
O=C(Nc1ccn(Cc2ccccc2F)n1)c1ccc(COc2ccc(Cl)cc2Cl)o1,25.9 µM (active),
COc1cc(CNCCN(C)C)ccc1OCc1c(F)cccc1Cl,inactive,
O=S1(=O)N=C(Oc2cccc(Br)c2)c2ccccc21,inactive,
COc1ccc(CCC(=O)c2ccc(OC)cc2)cc1,inactive,
CC(C)c1cc(N=O)cc(C(C)C)c1O,inactive,
Cc1[nH]c(=O)c(C(=O)/C=C/c2ccccc2)c2c1CCCC2,20.6 µM (active),
O=C(NCc1ccccc1)c1cccc(NC(=O)C2CCCCC2)c1,inactive,
Cc1nc2ccn(Cc3cccnc3)c(=O)c2cc1C(=O)N1CCN(c2ccccc2F)CC1,inactive,
Cc1cc(C)c(NC(=O)CSc2nc3ccncc3[nH]2)c(C)c1,inactive,
COc1ccccc1-c1ccnc2[nH]n(-c3ccccc3)c(=O)c12,inactive,
COc1ccc(C(=O)OCC(=O)N2CC(=O)Nc3ccccc32)cc1Br,inactive,
O=S(=O)(Nc1ccc2nc(N3CCOCC3)sc2c1)c1ccccc1,inactive,
Cc1cccc(NS(=O)(=O)c2ccc(C)c(C(=O)NCc3cccnc3)c2)c1,inactive,
Cc1ccc2cccc(NC(=O)c3cccc4ccccc34)c2n1,inactive,
Cc1cccc(NC(=O)c2cccc(S(=O)(=O)N3CCCC3)c2)n1,inactive,
Cc1c(C(=O)N/N=C/c2ccccc2)[nH]c2c([N+](=O)[O-])cccc12,inactive,
Cc1cc2c(cc1C)C(c1cccc(OC(C)C)c1)CC(=O)N2 (stereo unspecified),16.4 µM (active),
